# The supplement of paper PMC8728848
# This is one part of a sample in which the strongest signals are shown more often than they occur.
# What was measured:
# Test in all cases: glycan array binding signal (z-score within array); higher = stronger binding
# Conditions in all cases: glycan notation: IUPAC condensed, linker removed
# [1] = target: Neu5Ac(a2-6)Gal(b1-4)GlcNAc(b1-2)Man(a1-3)Man(b1-4)GlcNAc(b1-4)GlcNAc
# In short: (§1)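 Glycan array binding is given as a within-array Z-score, which can be read as non-binding when negative. The arrays, 3228 of them, came from the Consortium for Functional Glycomics database and were retained only where the protein sequence was available. Z-scores were averaged across arrays of the same protein sequence at different concentrations or buffers and across linkers.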
# [2] = target: Neu5Ac(a2-6)Gal(b1-4)GlcNAc(b1-2)Man(a1-3)[GlcNAc(b1-4)][Neu5Ac(a2-6)Gal(b1-4)GlcNAc(b1-2)Man(a1-6)]Man(b1-4)GlcNAc(b1-4)GlcNAc
# In short: as §1
# [3] = target: Neu5Ac(a2-6)Gal(b1-4)GlcNAc(b1-2)Man(a1-3)[Man(a1-6)]Man(b1-4)GlcNAc(b1-4)GlcNAc
# In short: as §1
# [4] = target: Neu5Gc(a2-8)Neu5Gc(a2-3)Gal(b1-4)GlcNAc
# In short: as §1
binder,measurement,setting,value
"UDA (Urtica dioica), P11218 (protein) MMMRFLSAVVIMSSAMAVGLVSAQRCGSQGGGGTCPALWCCSIWGWCGDSEPYCGRTCENKCWSGERSDHRCGAAVGNPPCGQDRCCSVHGWCGGGNDYCSGSKCQYRCSSSVRGPRVALSGNSTANSIGNVVVTEPLFDQMFSHRKDCPSQGFYSYHSFLVAAESFPAFGTIGDVATRKREVAAFLAHISQATSGERSDVENPHAWGLCHINTTTVTENDFCTSSDWPCAAGKKYSPRGPIQLTHNFNYGLAGQAIGEDLIQNPDLVEKDPIISFKTALWFWMSQHDNKPSCHDIVLNANSAANRIPNKGVIGNIISRAFGHDDFAVRSSSIGFYKRYCDMLGVSYGHDLKYWFDNTPSSEFQRIQMRVAA",glycan array binding signal (z-score),[1],1.69
same,glycan array binding signal (z-score),[2],-0.179
same,glycan array binding signal (z-score),[3],4.09
same,glycan array binding signal (z-score),[4],-0.107
